Only some compounds are listed: those with a hit (about 1.5% of all), similar ones and a draw of the others.
cytoskel mod: modifiers of cytoskeleton assembly; inhibition, % at 2 µM; 91,000 tested, 0.18% active; HUVEC TNFa F-actin phalloidin imaging, high content;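 active = inhibition above the batch mean plus 3 SD and confirmed as a hit by visual image inspection, cut at about 30% in these data, passing the limit was not always enough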
E-sel TNF inh: TNF alpha driven E-selectin expression inhibition | HUVEC TNFa-induced E-selectin immunofluorescence, high content | inhibition, % at 2 µM | 120,000 tested, 0.71% active;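 active = inhibition above the batch mean plus 3 SD, and confirmed as a hit on visual image review, cut at about 43% in these data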;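 also: 0% = TNF-stimulated DMSO wells and 100% = unstimulated control wells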
MRP resist rev: reverses drug resistance mediated by MRP | H69AR cells + 2 uM doxorubicin, CellTiter-Glo, 72 h | differential viability (reversal), % at 10 µM | 85,000 tested, 0.04% active;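 active = viability drop by adding the cancer drug above about 55%, with treated viability meeting a 40% cutoff, limit read from the data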;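 also: viability without doxorubicin minus viability with 2 µM doxorubicin for each compound; larger differential means the compound sensitizes cells more to doxorubicin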
MRP1 act: MRP-1 activation. H69AR cells + doxorubicin, viability rescue, CellTiter-Glo. viability increase, % at 10 µM. 140,000 tested, 0.61% active. AID 799;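 active = viability gain under doxorubicin at or above a set limit, the compound median plus 3 SD, cut at about 4.7% in these data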;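 also: MRP-1 overexpressing cells given doxorubicin 25 µM after compound pretreatment; 18-22 h compound pretreatment then 72 h with doxorubicin before readout; 0% = doxorubicin-only wells and 100% = vehicle-treated cells without doxorubicin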
VCAM1 TNFa inh: reduces TNF alpha induced VCAM1 expression in HUVEC. inhibition, % at 2 µM. 95,000 tested, 0.48% active. HUVEC TNFa-induced VCAM-1 immunofluorescence, high-content imaging;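 active = inhibition above the batch mean plus 3 SD, with images confirmed as a hit by eye, cut at about 37% in these data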;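 also: 0% = TNF-stimulated DMSO wells and 100% = unstimulated control wells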
* hit, by the source's call; . = not tested or not shown.

SMILES	cytoskel mod	E-sel TNF inh	MRP resist rev	MRP1 act	VCAM1 TNFa inh
COc1ccc(NC(=O)c2ccc(CNc3c(NC4CCCCC4)c(=O)c3=O)cc2)cc1OC	11	72*	0	0	-5
COc1ccc(/C=C/C(=O)NC2CCCCCCC2)cc1S(=O)(=O)N1CCOCC1	.	.	.	-4	.
CC(=O)Cn1c(N2CCC(Cc3ccccc3)CC2)nc2c1c(=O)[nH]c(=O)n2C	31*	.	6	-2	3
COC(=O)c1cc(S(=O)(=O)N2CCOCC2)c(N2CCOCC2)cc1N1CCOCC1	.	56*	.	-3	.
CCCCNC(=O)/C(=C/c1ccccc1)NC(C)=O	.	.	.	0	.
CN(Cc1ccccc1)c1ncnc2c1cnn2-c1ccccc1	-3	.	2	5.3*	-20
COc1ccc(Nc2nnc(Cc3ccccc3)c(=O)[nH]2)c(OC)c1	28	.	1	-5	-7
N#Cc1c(-c2ccccc2)nc(SCC(=O)Nc2ccccc2F)[nH]c1=O	.	.	.	9.8*	.
O=C(N/N=C/c1ccccc1[N+](=O)[O-])c1ccc(COc2ccccc2-c2ccccc2)cc1	.	-1	.	7.3*	.
Cc1ccc(Cn2ccc(NC(=O)c3noc4c3CCCCC4)n2)cc1	.	-7	0	4.7*	.
CC(=O)c1ccc(NC(=O)CN2C(=O)/C(=C/C(C)=C/c3ccccc3)SC2=S)cc1	.	.	.	8.5*	.
O=C(COC(=O)CCc1c[nH]c2ccccc12)NC(c1ccccc1)c1ccccc1	.	.	.	0	.
CC(C)c1ccc(NC(=O)C2CCCN(S(=O)(=O)c3cnc[nH]3)C2)cc1 (stereo not given)	7	.	8	1	-6
CN1/C(=C/C(=O)c2nc(S(C)(=O)=O)ncc2Cl)C(C)(C)c2ccccc21	0	90*	0	-3	-9
Cc1cc(C)cc(NC(=O)c2oc3ccccc3c2COc2ccccc2)c1	.	-20	.	5.2*	.
CC(=O)OCC(=O)[C@@]12OC3(CCCC3)O[C@@H]1C[C@H]1[C@@H]3CCC4=CC(=O)C=C[C@]4(C)[C@@]3(F)[C@@H](O)C[C@@]12C	.	.	3	-1	.
COc1ccc(-c2nnc(SCC(=O)N3CCCC3)o2)cc1OC	.	4	6	.	.
CC(C)(/C=N/NC(=O)CSCc1ccccc1Cl)CCC#N	.	6	.	-2	.
COc1cc(-c2nnc(COc3ccc4ccccc4c3)o2)cc(OC)c1OC	5	100*	-17	-2	-1
COc1ccccc1-c1nnc(Sc2nc([N+](=O)[O-])nn2C)o1	2	.	0	-2	25
CC1(C)CC(=O)c2c(O)cc(OCc3ccc(Br)cc3)cc2O1	-1	7	-6	4	-6
O=C1CC(c2ccccc2)c2cc(O)ccc2O1 (stereo not given)	.	-10	.	5.1*	.
O=C1CSC(=NC(=O)c2ccccc2)N1	.	-34	-12	6.2*	4
O=C(NNS(=O)(=O)c1ccccc1C(F)(F)F)c1cccc(S(=O)(=O)Nc2ccccc2Cl)c1	.	6	.	2	.
CCCCOc1ccc(/C=C/C(=O)OCC(=O)NC(=O)NCC(C)C)cc1OCC	.	84*	.	0	.
SMILES	cytoskel mod	E-sel TNF inh	MRP resist rev	MRP1 act	VCAM1 TNFa inh
CCOC(=O)c1c(NC(C)=O)sc2c(O)cccc12	.	56*	3	-1	.
CSCCC(NC(=O)OCc1ccccc1)C(=O)O (stereo not given)	18	-18	4	-1	97*
Cc1nc2c(ccc3nc(NC(=O)Cc4cccc5ccccc45)sc32)s1	.	-11	.	-3	.
CC(=O)Nc1ccc(-n2c(C)nc(=O)c(-c3ccccc3)c2C)cc1	.	.	-8	11*	.
CCN1C(=O)c2cccc3c(S(=O)(=O)Nc4c(C)n(C)n(-c5ccccc5)c4=O)ccc1c23	6	-15	7	-1	-6
O=[N+]([O-])c1cc(-c2nnc(C34CC5CC(CC(C5)C3)C4)o2)cc([N+](=O)[O-])c1	2	-30	.	-4	-3
Cc1ccc(CN2CCN(C/C(Cl)=C/c3ccccc3)CC2CCO)o1 (stereo not given)	.	-5	.	.	.
CCOC(=O)c1c(CSC(=N)N)n(-c2ccc(C)cc2)c2cc(Br)c(OC(C)=O)cc12	-14	-22	.	9.5*	-12
COC(=O)CS(=O)(=O)c1nnc([C@H](Cc2ccccc2)NC(=O)OC(C)(C)C)o1	25	31	0	-2	32
CCOc1cc(S(=O)(=O)NCCc2cccc(C)c2)c(OCC)cc1-n1cnnn1	-15	.	0	-4	11
COc1cccc(-c2csc(NC(=O)Oc3ccccc3)n2)c1	-9	-80	.	7.5*	-4
CN(C)c1ccc(NC(=O)COC(=O)Cn2nnc3ccccc32)cc1	.	89*	.	0	.
Cc1ccc(OCCOc2ccc(Cl)cc2Cl)c([N+](=O)[O-])n1	.	.	.	2	.
COc1ccc(CCNC(=O)C(=O)NCc2ccc(C)cc2)cc1OC	-7	50*	.	-1	6
Cc1ccc(OCC(=O)c2cc(C)n(C3CC3)c2C)c([N+](=O)[O-])n1	.	.	.	-5	.
